Molecules are shown by their SMILES. Records with an inconclusive call do not appear. Where a call stands in place of a potency, no number is given. Values without a mark were called inactive. Active and inactive are the calls of the source. Calls come from the whole dose curve; as a rule, active = well fitted activation curve with a large enough effect in the repeat runs; inconclusive = weak or mixed curves, or effect the other way; inactive = no such curve, though single readings can be large or run the other way.
Potency is the fitted concentration of half-maximal effect.

The nature of this assay: qHTS assay to identify small molecule agonists of the estrogen related receptor signaling pathway with the pleiotropic PPARgamma coactivator (PGC) from Tox21 10K library (AID 1224842). Note: nearly all actives have a fitted effect of over 15% in size. The conditions noted are these: PGC/ERR reporter cell line, luciferase ONE-Glo, 18 h; series mostly up to 92.4 µM. The text has this: National Center for Advancing Translational Sciences [NCATS] NIH Chemical Genomics Center [NCGC] U.S. Environmental Protection Agency [EPA] National Institutes of Environmental Health Sciences [NIEHS] National Toxicology Program [NTP] Assay overview: Estrogen related receptors (ERRs), the first orphan nuclear receptors discovered, play an important role in the control of cellular energy metabolism. ERRs are required for high-energy production in response to the environmental challenges. The pleiotropic PPARgamma coactivator (PGC) is a major partner of ERR and a key regulator in energy homeostasis. Together they have been implicated in the etiology of metabolic disorders such as Type 2 diabetes and metabolic syndrome. ERR-alpha was also identified as an adverse marker for breast cancer progression; ERR-alpha-positive tumors have a poor prognosis. To screen and to identify environmental compounds that perturb the PGC/ERR signaling pathways could provide valuable information for potential therapeutic or preventive measures in the treatment of metabolic disease. For identifying PGC/ERR agonists, PGC/ERR cell line (provided by NTP) has been used to screen Tox21 10K library.
Assay Protocol Summary: The PGC/ERR cells were dispensed at 2,000 cells/5 ul/well in 1536-well white plates using a Multidrop dispenser. After the assay plates were incubated at a 37 C/5% CO2 incubator for 6 hours, 23 nL of compounds dissolved in DMSO, positive and negative controls or DMSO only was transferred to the assay plate by a pin tool. The plates were incubated at 37 C for 18 hours. 4 ul/well of One-Glo reagent was added into the assay plates using a Flying Reagent Dispenser. After 30-minute incubation at room temperature, the luminescence intensity in the plates was measured using a ViewLux plate reader.
`CCCOc1ccc(S(=O)(=O)N2CCN(CC)CC2)cc1-c1nc2c(CC)n(Cc3ccccn3)nc2c(=O)[nH]1`: the Potency result was “inactive”.
For `CCOC(=O)[C@@H](C)Oc1ccc(Oc2nc3ccc(Cl)cc3o2)cc1`, the Potency result was “inactive”.
Same read-out and setting: with `NC(=O)Nc1ccc(Cl)c(Cl)c1` the entry was “inactive”.
Take `[O]=[Bi]`: the activation is -4.11% [at 8.39 µM].
`N#C[C@@H]1C[C@@H]2C[C@@H]2N1C(=O)[C@@H](N)C12CC3CC(CC(O)(C3)C1)C2`: the Potency entry was “inactive”.
Still for that read-out and setting: with `O=c1[nH]c2ccc(S(=O)CCN3CCC(Cc4ccc(F)cc4)CC3)cc2o1` (stereo not given) the entry was “inactive”; with `CN1Cc2cc(C(=O)N3CCC(C4CCNCC4)CC3)ccc2N[C@@H](CC(=O)O)C1=O`, “inactive”; with `C=CC(C)(O)CCCC(C)CCCC(C)CCCC(C)C` (stereo not given), “inactive”.
As for `C=CC(=C)CCCC(C)(C)OC(C)=O`, the Potency entry was “inactive”.
For the compound `NC(=O)N(O)[C@@H]1C=C[C@H](Oc2cccc(Oc3ccc(F)cc3)c2)C1`, the Potency was 27.3 µM (active).
Same read-out and setting: with `COCCOC(=O)C1=C(C)NC(C)=C(C(=O)OC/C=C/c2ccccc2)C1c1cccc([N+](=O)[O-])c1` (stereo not given) the entry was “inactive”; with `COC(=O)c1cc(Cl)ccc1NS(=O)(=O)C(F)(F)F`, “inactive”; with `COc1ccc(CCC(=O)c2c(O)cc(O[C@@H]3O[C@H](CO)[C@@H](O)[C@H](O)[C@H]3O[C@@H]3O[C@@H](C)[C@H](O)[C@@H](O)[C@H]3O)cc2O)cc1O`, “inactive”.
Take `CCNC(=O)N1CCN(CCCC(c2ccc(F)cc2)c2ccc(F)cc2)CC1`: the Potency result was “inactive”.
Turning to `NCC1CCCC(CN)C1` (stereo not given), the Potency entry is “inactive”.
On the same count and under the same terms, to `CCCCCCCCSCCO` belongs “inactive”; to `CN1C(=O)CC(C)(c2ccccc2)C1=O` (stereo not given), “inactive”.
The same measure, in the same setting: to `CCC(Cc1ccccc1)(C(=O)c1ccc(N2CCOCC2)cc1)N(C)C` (stereo not given) belongs “inactive”.
As to `CCCCCCCCCCCCCCCCBr`, the activation is 1.63% [at 19 µM].
As for `c1ccc(COCc2ccccc2)cc1`, the Potency result is “inactive”.
Turning to `O=C(O)Cc1ccc(-c2ccccc2)cc1`, the Potency entry is “inactive”.
For the compound `Nc1ccc(S(=O)(=O)O)c(N)c1`, the Potency entry was “inactive”.
Consider `COc1cc2c(N3CCN(C(=O)Nc4ccc(OC(C)C)cc4)CC3)ncnc2cc1OCCCN1CCCCC1`, for which the Potency was 33.5 µM (active).
Regarding `CO/N=C1\CN(c2nc3c(cc2F)c(=O)c(C(=O)O)cn3C2CC2)CC1CN` (stereo not given), the Potency result was “inactive”.
In the case of `CC1(C)O[C@@H]2C[C@H]3[C@@H]4CCC5=CC(=O)C=C[C@]5(C)[C@H]4[C@@H](O)C[C@]3(C)[C@]2(C(=O)CO)O1`, the Potency result was “inactive”.
As to `CCOC(=O)CC(=O)C(=O)OCC`, the Potency entry is “inactive”.
Same read-out and setting: with `CC1CC(O)CC(C)(C)C1` (stereo not given) the entry was “inactive”.
On the same count and under the same terms, with `CNC(=O)N(c1ccccc1)c1ccccc1` the entry was “inactive”; with `C1COCO1`, “inactive”; with `C[N+]1(C)CCC(=C(c2ccccc2)c2ccccc2)CC1`, “inactive”.
As to `Oc1ccc(Nc2ccccc2)cc1`, the Potency entry was “inactive”.
With `CC(=O)[C@H]1CC[C@H]2[C@@H]3C[C@H](C)C4=CC(=O)CC[C@]4(C)[C@H]3[C@@H](O)C[C@]12C`, the Potency result was “inactive”.
Take `CC(C)CCCC(=O)O`: the Potency result was “inactive”.
The same measure, in the same setting: to `CN1CCN(CCCN2c3ccccc3Sc3ccc(S(=O)(=O)N(C)C)cc32)CC1` belongs “inactive”; to `Cc1nc2ccccn2c(=O)c1CCN1CCC(C(=O)c2ccc(F)cc2)CC1`, “inactive”; to `CC(=O)OCC(=O)[C@H]1CC[C@H]2[C@@H]3CCC4=CC(=O)CC[C@]4(C)[C@H]3CC[C@]12C`, “inactive”.
Consider `COC(=O)c1cc(S(N)(=O)=O)ccc1OC`, for which the Potency entry was “inactive”.
Consider `O=C(NCCCN1CCOCC1)c1ccc(Cl)cc1`, for which the Potency result was “inactive”.
The same measure, in the same setting: with `CC(C)(O)c1ccccc1CC[C@@H](SCC1(CC(=O)O)CC1)c1cccc(/C=C/c2ccc3ccc(Cl)cc3n2)c1` the entry was “inactive”; with `O=C(/C=C/c1ccccc1)OCCCc1ccccc1`, “inactive”.

(Values after PubChem BioAssay (Tox21).)
